# Data: PubChem BioAssay (NCATS)
# Results filed as inconclusive are left out. Activity calls are given as the source filed them. Unless noted, calls follow the shape of the dose curve; as a rule, active = well fitted curve in the direction sought with a large enough effect; inconclusive = small, poorly fitted or top-dose-only effect, or another doubt; inactive = no such curve, though single readings can be large or run the other way.
# Columns and labels:
# [1] = qHTS for Inhibitors of the vitamin D receptor (VDR): Hit Validation using a Texas Red Assay (AID 602201); also: potency is read from the fitted curve at half-maximal effect
# In short: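 Fluorescence polarization with 1.5 uM VDR-LBD, LG19078 and 7 nM Texas Red (final). After 2 hours at ambient temperature, read at Ex 595 nm/Em 615 nm.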
# [2] = target: 3',5'-cyclic-AMP phosphodiesterase 4B (Homo sapiens) (UniProt Q07343); experiment: qHTS Assay for Inhibitors of PDE-IV (AID 607; active = well fitted activation curve with a large enough effect in the main read-out, with a control signal flat, not every such curve was filed as active)
# Sequence of 3',5'-cyclic-AMP phosphodiesterase 4B (Homo sapiens) (Q07343 whole entry, looked up): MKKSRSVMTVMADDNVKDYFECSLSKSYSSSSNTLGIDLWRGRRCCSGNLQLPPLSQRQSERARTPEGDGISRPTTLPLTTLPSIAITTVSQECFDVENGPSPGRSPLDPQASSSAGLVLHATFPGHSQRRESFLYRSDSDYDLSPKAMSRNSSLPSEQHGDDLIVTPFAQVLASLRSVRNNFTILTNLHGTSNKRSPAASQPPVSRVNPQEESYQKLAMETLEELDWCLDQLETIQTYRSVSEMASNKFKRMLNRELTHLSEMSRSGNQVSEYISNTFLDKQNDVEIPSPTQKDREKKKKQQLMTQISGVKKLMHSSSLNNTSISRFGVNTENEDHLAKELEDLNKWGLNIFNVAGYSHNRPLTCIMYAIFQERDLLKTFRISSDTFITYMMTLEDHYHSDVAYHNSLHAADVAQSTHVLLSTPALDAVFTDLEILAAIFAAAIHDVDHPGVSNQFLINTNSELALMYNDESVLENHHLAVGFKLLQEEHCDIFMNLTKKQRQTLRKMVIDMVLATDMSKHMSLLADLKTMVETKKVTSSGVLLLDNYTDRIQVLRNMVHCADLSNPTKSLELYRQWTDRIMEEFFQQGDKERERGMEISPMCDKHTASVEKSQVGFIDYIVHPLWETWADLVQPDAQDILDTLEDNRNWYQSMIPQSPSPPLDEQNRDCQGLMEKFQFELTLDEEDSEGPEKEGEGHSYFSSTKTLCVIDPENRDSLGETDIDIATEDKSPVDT
# In short: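 The readout is membrane depolarisation from a cAMP-sensing CNG channel, detected with a potential dye at ex 535/em 590. Cells were HEK293-derived (endogenous PDE-IV) at 1000 cells/well, titrated up to 22.9 uM final.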
Structure (SMILES),Potency [1],outcome [2]
O=C(O)CSc1cc(NS(=O)(=O)c2cccc([N+](=O)[O-])c2)c2ccccc2c1O,2.82 µM (active),–
O=C1C(C2=C(O)c3ccccc3C2=O)=Nc2ccccc21,inactive,–
COc1cccc(C(=O)C(C#N)=C(SC)SC)c1,inactive,–
O=S(=O)(/C(=C/c1ccc(C(F)(F)F)cc1)c1nc2ccccc2[nH]1)c1ccccc1,inactive,–
O=C1NN(c2ccc(F)c(Cl)c2)C(=O)/C1=C\c1cccc(OC(=O)c2cccs2)c1,inactive,–
O=C(Nc1ccccc1)c1nc(S(=O)(=O)Cc2ccccc2F)ncc1Cl,2.82 µM (active),–
COc1cc(/C=C/C(=O)c2cccc([N+](=O)[O-])c2)cc(OC)c1OC,4.47 µM (active),–
CCOc1cc(/C=C\c2[nH]c(=O)[nH]c(=O)c2[N+](=O)[O-])ccc1OC(C)CC (stereo unspecified),inactive,–
NC(=O)COc1ccc(/C=C2\C(=O)ON=C2c2ccccc2)cc1,25.1 µM (active),–
COc1ccccc1N1C(=O)C=C(Sc2nc(C)cc(C)n2)C1=O,14.1 µM (active),–
CCS(=O)(=O)c1ncc(Cl)c(C(=O)N2CCN(c3cccc(Cl)c3)CC2)n1,2.82 µM (active),–
CCOC(=O)/C(C#N)=C1/C(=O)N(Cc2ccccc2)c2ccccc21,inactive,–
CCOc1ccc(Cl)cc1/C=C1/C(=O)ON=C1C,7.94 µM (active),–
COc1ccc(C)cc1N1C(=N)/C(=C2/Nc3ccccc3S2)C(c2ccccc2)C1=O (stereo unspecified),10 µM (active),–
Cc1ccc(CSC2=NS(=O)(=O)c3ccccc32)cc1,7.94 µM (active),–
Oc1cc2c(cc1C(c1ccc(Cl)c(Cl)c1)N1CCCC1)OCO2 (stereo unspecified),8.91 µM (active),–
O=C(/C=C/c1cc(Br)ccc1O)c1ccco1,inactive,–
N#Cc1c(Nc2ccc(Cl)cc2)s[nH]c1=O,inactive,–
O=c1[nH]c(/C=C/c2ccccc2)c([N+](=O)[O-])c(=O)[nH]1,inactive,–
Cc1ccc(NN2C(=O)C=C(c3ccccc3)C2=O)cc1,inactive,–
CN1CCN(C(=S)C(=O)Nc2ccc(Br)cc2)CC1,17.8 µM (active),–
Cc1ccc(NC(=O)C2=C(c3ccccc3)S(=O)(=O)CCS2(=O)=O)cc1,10 µM (active),–
O=C1C=C(c2ccccc2)C(=O)N1Nc1ccccc1,3.55 µM (active),–
CCC(C)(C)n1nnnc1C(c1ccc(O)c(OC)c1)N1CCc2ccccc2C1 (stereo unspecified),25.1 µM (active),–
CCN(CC)c1ccc(C=Nc2ccc(N(C)C)cc2)c(O)c1,inactive,–
COc1cc(/C=C/C(=O)c2ccc(F)cc2)cc(OC)c1OC,inactive,–

Structure (SMILES),Potency [1],outcome [2]
CC(C)c1nnc(NC(=O)CCS(=O)(=O)c2nc(-c3cccs3)cc(C(F)(F)F)n2)s1,inactive,–
CCc1ccc(-n2nc3cc(C)c(N)cc3n2)cc1,15.8 µM (active),–
CCOc1ccc(/C=C/C(=O)c2c(O)cc(C)oc2=O)cc1,25.1 µM (active),–
O=C1Nc2ccc(Br)cc2C1=Nc1cccnc1,inactive,–
O=C(O)/C=C/C(=O)c1ccc2c(c1)NC(=O)CO2,inactive,–
O=C1Nc2ccccc2/C1=C/C(=O)c1cccs1,28.2 µM (active),–
Cc1cc(C)nc(S/C=C/C(=O)c2ccccc2F)n1,7.94 µM (active),–
O=C(Nc1nnc(COc2ccc(Cl)cc2)s1)c1ccco1,inactive,–
NC(=O)c1c(N)sc2c1CCCCC2,14.1 µM (active),–
FC(F)(F)c1cccc(Sc2nc(-c3ccccc3)nnc2C(F)(F)F)c1,inactive,–
[O-]/[N+](=C/c1ccc(F)cc1)c1ccc(Cl)cc1,inactive,–
Nc1c(N2CCCC2)cc(Cl)c2nonc12,3.98 µM (active),–
CC(=O)NC1=CC(=O)c2nonc2C1=O,3.16 µM (active),–
NC(=O)c1ccc(N=C2C(=O)Nc3ccc([N+](=O)[O-])cc32)cc1,1.41 µM (active),–
CCN(CC)c1ccc(NC(=O)c2cccc(C)c2)cc1S(=O)(=O)Nc1ccccc1OC,inactive,–
C[C@@H](C(=O)Nc1ccc2ccccc2c1)[C@@H]1C[C@@]1(C)[C@@H](NC(=O)c1ccccc1)c1ccccc1,–,inactive
COc1ccc(CNC(=O)[C@H](C)[C@H]2C[C@]2(C)[C@H](NC(=O)OCc2ccccc2)c2ccccc2)cc1OC,–,inactive
O=C(/C=C/c1cccc([N+](=O)[O-])c1)c1ccc2c(c1)OCCO2,14.1 µM (active),–
CCS(=O)(=O)c1oc(-c2ccc(F)cc2)nc1S(=O)(=O)c1ccccc1,7.08 µM (active),–
CCCCN1C(=O)C(=Nc2cccc3cnccc23)c2ccccc21,inactive,–
Cc1oc2c(c1C(=O)c1ccc(Cl)cc1)C(=O)C(=O)c1ccccc1-2,3.98 µM (active),–
CCOC(=O)N1C(=O)[C@@](CC)(c2ccccc2)N1C(=O)OCC,inactive,–
CC(C)(C)C(=O)Nc1ccc2c(c1)C(=O)C(=O)c1ccccc1-2,3.16 µM (active),–
CS(=O)(=O)c1nc(-c2ccccc2)cc(C(F)(F)F)n1,10 µM (active),–
COc1ccc(C(=O)c2coc3c2C(=O)C(=O)c2ccccc2-3)cc1,5.62 µM (active),–
